Assay outcomes deposited in PubChem by several laboratories.
Hits are enriched below; roughly 4.3% of the tested compounds scored in any of these assays.
BoNT F protease: inhibitors of Botulinum neurotoxin F light chain protease; inhibition, % at 10 µM; Multiplex microsphere protease cleavage assay, flow cytometry; AID 588497; hit rate 0.22% among 360,000; in the data active = inhibition above about 35%, passing the limit was not always enough; inconclusive = no clear call, values can overlap the other calls; also: plate controls were buffer without enzyme for full effect and enzyme alone for no effect
MazF activator: activators of E. coli MazEF toxin-antitoxin RNase; P0AE70; FAM/BHQ RNA-DNA oligo cleavage fluorescence, 5 h; activation, % at 20 µM; hit rate 0.32% among 350,000; AID 504720; in the data active = activation above about 50%
Target sequence (P0AE70 whole entry, looked up): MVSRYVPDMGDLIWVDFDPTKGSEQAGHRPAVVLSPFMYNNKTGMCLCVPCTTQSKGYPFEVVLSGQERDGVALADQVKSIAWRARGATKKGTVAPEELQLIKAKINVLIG
PfHsp40 yeast: rescue of PfHsp40-mediated yeast toxicity. S. cerevisiae expressing PfHsp40, growth rescue, ATP luminescence. growth rescue, % at 12.5 µM. hit rate 0.68% among 340,000. AID 504582; in the data active = growth rescue above about 28%, passing the limit was not always enough; inconclusive = no clear call, values can overlap the other calls;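 also: yeast W303a lacking pdr1 and pdr3 grown in galactose medium; growth measured after three days at 30 °C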
BoNT A protease: inhibitors of Botulinum neurotoxin A light chain protease | multiplex microsphere protease substrate cleavage, flow cytometry | inhibition, % at 10 µM | hit rate 0.17% among 360,000; also: plate controls were buffer without enzyme for full effect and enzyme alone for no effect
Anthrax LF prot: blocks Bacillus anthracis lethal factor protease. multiplex microsphere protease cleavage assay, LF. AID 588501. P15917. inhibition, % at 10 µM. hit rate 0.12% among 360,000; also: plate controls were buffer without enzyme for full effect and enzyme alone for no effect
Autofluor counter: counter-screen for toxin protease inhibitors: compound fluorescence; compound autofluorescence counterscreen, microsphere flow cytometry; hits give high values; fluorescence intensity (concentration not given with the values); hit rate 3.1% among 360,000; AID 624483; in the data active = fluorescence intensity above about 16000; inconclusive = no clear call, values can overlap the other calls
Active calls of the source: *; ? = inconclusive; nt = not tested or not shown; ! = not confirmed by another sample. Rule as the data show it, unless noted: active = inhibition above about 30%; inconclusive = no clear call, values can overlap the other calls; inactive = below that.

SMILES	BoNT F protease	MazF activator	PfHsp40 yeast	BoNT A protease	Anthrax LF prot	Autofluor counter
NC(=O)C1CCN(c2ncccc2[N+](=O)[O-])CC1	-11	-1	0	-1	3	?
CCOC(=O)c1c(S(=O)(=O)NCC(=O)NCc2ccccc2Cl)c(C)n(C)c1C	-8	4	-1	-1	2	4391
Cc1nc2ccccc2c(=O)n1/N=C/c1ccccc1O	-1	-1	0	0	-4	4574
Cc1ccc(N2C(=O)N(CC(=O)Nc3ccccc3C(F)(F)F)C(=O)C2C)cc1 (stereo not drawn)	-12	3	1	0	-1	3781
Cn1c(=O)oc2cc(S(=O)(=O)N3CCC(C(=O)N4CC=C(c5ccccc5)CC4)CC3)ccc21	-3	1	0	0	-9	4025
C=C(C)C1CC=C(C)/C(=N/NC(=O)CNc2ccc(C)cc2C)C1 (stereo not drawn)	-4	5	-1	-1	-1	2457
COc1cc(NC(=O)CN(C)S(=O)(=O)c2ccc3c(c2)CCC(=O)N3)cc(OC)c1	0	4	0	0	-7	4202
COc1cc(C2Nc3ccc4ncccc4c3C3=C2C(=O)CC(C)(C)C3)cc(OC)c1O (stereo not drawn)	1	8	-1	-1	1	23335*
CN(C)c1ccc(-c2noc(C3CCN(S(=O)(=O)c4cccc(Cl)c4)CC3)n2)cc1	-11	-3	-1	?	-6	17481*
CCOC(=O)C1CCN(C(=O)C(C)Sc2nnc3ccccn23)CC1 (stereo not drawn)	-3	1	0	0	-3	3553
O=C(NC(=S)NC1CCCCCC1)c1cncc(Br)c1	5	0	33*	0	1	2326
O=S(=O)(CCSc1ccccn1)c1nc2ccccc2s1	-3	-7	59*	-1	3	23137*
O=C(NNC(=O)c1cccs1)c1ccco1	5	4	3	-1	0	3409
Cc1cccc2c1NC(=O)/C2=C\C(=O)c1cccs1	-5	8	2	?	-2	23425*
CCn1cc(Cl)c(C(=O)N2N=C3/C(=C/c4cccs4)CCCC3C2c2cccs2)n1 (stereo not drawn)	-4	7	1	0	0	23292*
O=C1CC(c2ccc(O)c(O)c2)Oc2c1ccc(O)c2O (stereo not drawn)	-22	53*	0	-2	-8	4990
COc1ccc(-c2nnc3c4ccccc4c(C)nn23)cc1	-1	5	0	-1	-2	22622*
COc1ccc(C2C(C(=O)c3ccco3)=C(O)C(=O)N2CC2CCCO2)c(OC)c1 (stereo not drawn)	-8	8	0	-3	-8	4054
COc1cc(SC)ccc1C(=O)OCC(=O)NCCC1=CCCCC1	16	6	-1	3	6	4838
Cc1cc(C)c2c(CN3CCN(C)CC3)cc(=O)oc2c1	-5	4	-2	-2	-1	16812*
COc1ccccc1NC(=O)c1ccc(C(=O)Nc2ccccc2OC)nc1	-16	53*	0	2	7	3772
CC1CCc2nc(NC(=O)C3CC3)sc2C1 (stereo not drawn)	4	11	1	0	1	2754
N#C/C(=C\c1cn(CCOc2ccccc2F)c2ccccc12)C(=O)NCc1cccs1	1	26	0	0	0	2181
CC1CCCC(C(=O)O)N1C(=O)CCSC(=O)c1ccccc1 (stereo not drawn)	3	0	0	2	-3	22094*
CCOC(=O)Cc1nn(Cc2nc(-c3ccc(C)cc3)cs2)c(=O)c2ccccc12	-4	-4	0	0	4	7026
SMILES	BoNT F protease	MazF activator	PfHsp40 yeast	BoNT A protease	Anthrax LF prot	Autofluor counter
COc1ccccc1/C=C/C(=O)c1c2c(c(C)[nH]c1=O)CCCC2	5	2	1	?	-1	21882*
CCCCCC(=O)N1CCN(CCN=CC2=C(O)CC(c3cccs3)CC2=O)CC1 (stereo not drawn)	-2	3	0	0	-3	19021*!
c1ccc(Oc2ccc(-c3ccn[nH]3)cc2)cc1	?	-9	8	?	-7	4826
Cc1nc2ccccc2c(=O)n1-c1cccnc1	4	-10	-2	?	-2	21722*
Cc1noc(NS(=O)(=O)c2ccc(NC(=O)c3cnc4n(c3=O)CCS4)cc2)c1C	4	-8	0	3	-2	21016*
Cc1ccc(C)c(/C=C2\N=C(c3ccccc3F)OC2=O)c1	-12	9	3	0	6	3685
Cc1ccc(NC(=S)N=Nc2c(O)n(C)c3ccc(S(=O)(=O)N4CCOCC4)cc23)cc1	-5	2	1	12	5	2479
C/C(=N\NS(=O)(=O)c1ccc(Cl)c([N+](=O)[O-])c1)c1ccc(C)o1	1	4	-1	0	3	3900
O=C(CSc1nnc(Cn2c(=O)sc3ccccc32)n1CCc1ccccc1)N1CCOCC1	2	5	-1	-1	0	16901*
O=C1NC(=O)C2(Cc3ccccc3N3CCCC32)C(=O)N1Cc1ccccc1 (stereo not drawn)	3	0	0	?	-3	19390*
O=C(Nc1ccc2oc(-c3ccncc3)nc2c1)c1cccs1	9	42	1	0	1	3262
C=CCn1c(N2C(=O)CC(Cc3ccccc3)C2=O)nc2ccccc21 (stereo not drawn)	-2	2	0	-1	-2	22688*
Cc1cccc(NC(=O)C2CCN(c3nccc(C)n3)CC2)c1	-4	-5	0	?	-12	20388*
CC(=O)c1ccc(NC(=O)C2CC(=O)N(Cc3ccccc3)C2)cc1 (stereo not drawn)	10	8	0	7	-14	17232*
CN(/N=C/c1ccncc1)c1cnc2ccccc2n1	-8	5	2	0	0	3277
CC(=O)Oc1cc2cccc(OC(C)=O)c(=O)c2c(OC(C)=O)c1OC(C)=O	-10	214*	158*	-2	-16	5104
Cc1[nH]c2ccccc2c1C1(O)C(=O)N(C(C)C)c2ccccc21 (stereo not drawn)	-7	6	1	-1	-1	23898*
COc1ccc(S(=O)(=O)Nc2ccc(N(C)C(C)=O)cc2)cc1	nt	9	0	nt	nt	nt
C/C(=N\NC(=O)c1cc(-c2cccnc2)nc2ccccc12)c1ccc(O)cc1O	-24	-3	78*	-4	-12	7322
O=C(CN(CC1CCCO1)C(=O)c1nsc(Cl)c1Cl)NC1CCCC1 (stereo not drawn)	-3	3	-1	-1	0	2022
COc1ccc(Cn2c3ccc(OC)cc3c3nc4ccccc4nc32)cc1	0	65*	0	8	4	2116
